Test results taken from PubChem BioAssay (NCI).
The panel holds about 83,000 compounds, 20% with a hit somewhere; the sample as a whole holds those more often.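 Single-dose data. Exposure time 48 hours. Values below 10 considered active.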 Values without a mark were called inactive. Calls of active or inactive are those of the source.

These compounds were tested on HL-60(TB) leukemia (assay: NCI-60 one-dose screen, 48 h (100 = growth as untreated, 0 = no growth, -100 = all killed)). Conditions: 10 µM unless noted.
With `Cc1cc2cc3cc(C)c(N(C)C)cc3[n+](C)c2cc1N(C)C` the growth was 47%.
With `Cn1cc(-c2csc(-c3cn(CCCN4CCOCC4)c4ccc(F)cc34)n2)c2cccnc21` the growth was 69.9%.
For `O=C(NNc1ccccc1)C1CCCN1` (stereo not given), the growth was 9.36% (active).
`CC1(C)Cc2c(Br)c(Br)c(Br)c(OCC(O)CN3CCOCC3)c2O1` (stereo not given) was tested, and the growth was -34.1% (active).
With `CSc1ncc(C)c(Nc2ccc(Cl)cc2)n1` the growth was 112%.
Compound `Clc1ccc(-n2ncc3c(NCCCN4CCOCC4)ncnc32)cc1` has a growth of 86%.
With `COC(=O)c1c2c(c(C)[n+]([O-])c1C)C(=O)C=C(NCc1ccc(F)c(F)c1)C2=O` the growth was -24% (active).
For `NC1(N)C=CC2=C(C=C1)C1(N)C3=C(C=CC(N)(N)C=C3)N2C2(N)C3=C(C=CC(N)(N)C=C3)N1C1=C2C=CC(N)(N)C=C1`, the growth was -2.73% (active).
In the case of `CN1CCN(c2nc(Nc3ccc(O)cc3)nc3ccccc23)CC1`, the growth is reported as 61.4%.
`NC1=NN=C(N)C1=Cc1cc2ccccc2n2nnnc12` gave a growth of 96.8%.
Compound `COc1ccc(-c2cc(-c3ccc(Nc4nc(Nc5ccc(Cl)cc5)nc(Nc5ccc(Cl)cc5)n4)cc3)nc(N)c2C#N)cc1` has a growth of 28.3%.
`c1c(-c2cc(C3CC3)[nH]n2)n[nH]c1C1CC1` gave a growth of 78.4%.
`c1ccc(Sc2ncnc3ccccc23)cc1` showed a growth of 74.1%.
`COc1ccc(C(=O)/C=C/c2cc(-c3ccc(OC)c(OC)c3)n[nH]2)cc1OC` was tested, and the growth was -25.4% (active).
For `Cc1c2cccnc2c(C)c2c1c1cc(CO)ccc1n2C`, the growth was 31%.
Work on `C=C1C(=O)O[C@H]2[C@H]1CC/C(C(=O)NCCCCCNC(=O)/C1=C/CC[C@@]3(C)O[C@H]3[C@H]3OC(=O)C(=C)[C@@H]3CC1)=C\CC[C@@]1(C)O[C@@H]21` yielded a growth of 89.4%.
Compound `COc1cccc(CNc2cccc3cn[nH]c23)c1O` has a growth of 144%.
Compound `CC(C)=C(NC(=O)c1ccccc1)C(=O)O` has a growth of 110%.
For `CC(=O)c1c(C)[nH]c(-c2nc3ccc(N4CCN(C)CC4)cc3[nH]2)c1-c1ccc2c(c1)OCCO2`, the growth was -0.621% (active).
In the case of `COC(=O)[C@]1(C)CCC[C@]2(C)[C@H]3C[C@@H]4[C@H]5[C@@H]6CC/C(=N\OCC/C(N)=N/O)[C@H]5[C@@]3(CC[C@H]21)CC4(C(C)C)O6`, the growth is reported as 30.6%.
`N#Cc1c(N)nn(C(=O)c2ccc(NC(=O)c3ccccn3)cc2)c1-c1ccc(Cl)cc1` was tested, and the growth was 69.1%.
`COc1ccc2c(c1)OC(N)=C(C#N)C2c1ccc(F)cc1` (stereo not given) was tested, and the growth was -14.7% (active).
Compound `COc1ccc(C(=O)/C=C/c2cc3ccccc3n3nnnc23)cc1` has a growth of 92.1%.
`O=C1/C(=C\c2cccnc2)SC(=S)N1CCc1ccc(O)cc1` was tested, and the growth was 18%.
Compound `O=C(CCl)N1CCN(C/C=C/c2ccccc2)CC1` has a growth of 102%.
`COc1cc(/C=C/C(=O)c2c(C)nc3ccccc3c2C)ccc1OCCCOc1cc2c(cc1OC)C(=O)N1CCC[C@H]1C=N2` was tested, and the growth was -33% (active).
With `Clc1ccc2c(NCCNc3nc(N4CCOCC4)nc4ccccc34)ccnc2c1` the growth was -65.4% (active).
`CCNc1nc(S(=O)(=O)CC)nc2ccccc12` showed a growth of 91.8%.
For `Cc1cc(O)c(=O)cc2c1C[C@H]1CC(C)(C)/C=C/C[C@]3(C)Oc4cc(=O)c(O)cc(C)c4C[C@H]3C[C@H](O)[C@@]1(C)O2`, the growth was -19.8% (active).
For `COC(=O)[C@]12CC[C@@H](C)[C@H](C)[C@@H]1C1=CC[C@@H]3[C@@]4(C)C(C=O)=C[C@@](C)(CO)C4=CC[C@@]3(C)[C@]1(C)CC2`, the growth was 16.1%.
`Brc1ccc(-c2csc(Nc3ccccn3)n2)cc1` showed a growth of 79.2%.
`COc1cc(/C=C2\CN(S(=O)(=O)c3ccc(C)cc3)C/C(=C\c3cc(CN4CCCC4)c(O)c(OC)c3)C2=O)cc(CN2CCCC2)c1O` was tested, and the growth was -33.6% (active).
Compound `COc1cc(/C=N/NC(=S)NNC(=S)NC2CCCCC2)cc(OC)c1OC` has a growth of 104%.
`CO[C@H]1C[C@@H]2CC[C@@H](C)[C@@](O)(O2)C(=O)C(=O)N2CCCC[C@H]2C(=O)O[C@H]([C@H](C)C[C@@H]2CC[C@@H](OC(=O)C(C)(CO)CO)[C@H](OC)C2)CC(=O)[C@H](C)/C=C(\C)[C@@H](O)[C@@H](OC)C(=O)[C@H](C)C[C@H](C)\C=C/C=C/C=C/1C` was tested, and the growth was -11.9% (active).
`CC(=O)Oc1cccc(OC(C)=O)c1OC(C)=O` showed a growth of 103%.
